PubChem BioAssay (EPA / NIEHS)
Several values for one entry are separate records, joined by “and”; a condition that tells them apart may be missing. Equal values may be shown once. Activity calls are given as the source filed them. Rule for the calls: active = hit-call score of the fitted dose curve at least 0.9, where 1 is the maximum; inactive = score below 0.9.

The compounds below were run on Transforming growth factor beta 1 (TGFb1), TGFB1 (gene 7040) (assay: BSK_KF3CT_TGFb1: BioMAP Diversity Plus: KF3CT Assay for Transforming growth factor beta 1 (TGFb1) Biomarker Activity (AID 2283072)). Conditions: primary human keratinocytes with fibroblasts; actives raise or lower the signal.
In short: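 Signal changes in either direction, relative to DMSO, define activity here. TGF-b1 is read by ELISA from a human keratinocyte-fibroblast co-culture 24 h post-dose.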

SMILES	outcome	AC50
c1ccc2c(c1)ccc1ncccc12	inactive	
C/C=C\C/C=C/CCCCCCCCOC(C)=O		10.8 µM (active)
c1ccc(-c2ccccn2)nc1	inactive	
CCO[Si](CCCN=C=O)(OCC)OCC	inactive	

What follows are compounds tested on C-C motif chemokine 2 (Homo sapiens) (UniProt P13500) (assay: BSK_KF3CT_MCP1: BioMAP Diversity Plus: KF3CT Assay for Monocyte Chemoattractant Protein 1 (MCP1/CCL2) Biomarker Activity (AID 2283073)). Conditions: primary human keratinocytes with fibroblasts; actives raise or lower the signal.
In short: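 KF3CT skin co-culture (keratinocytes/foreskin fibroblasts), 24 h post-dose; MCP-1 by ELISA; gain/loss of signal fit bidirectionally vs DMSO baseline.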

SMILES	outcome	AC50
C=CC(=O)OCC(Br)CBr (stereo not given)	inactive	
O=C(Nc1ccccc1SSc1ccccc1NC(=O)c1ccccc1)c1ccccc1	inactive	
CCOc1nc(F)cc2nc(S(=O)(=O)Nc3c(Cl)cccc3C(=O)OC)nn12	inactive	
N#[N+]c1ccc2c(S(=O)(=O)[O-])cccc2c1O	inactive	
COCc1c(C(C)C)nc(C(C)C)c(/C=C/[C@@H](O)C[C@@H](O)CC(=O)O)c1-c1ccc(F)cc1		0.071 µM (active)
CCCCC(CC)COC(=O)c1ccccc1O (stereo not given)	inactive	
O=C1CCCN1CCO	inactive	
CC1OC1C1CCC2(C)OC2C1 (stereo not given)	inactive	
CCO[Si](C)(OCC)OCC	inactive	
C=CCOCC(O)CCl (stereo not given)	inactive	
C#CC1(O)CC[C@H]2[C@@H]3CCC4=CCCC[C@@H]4[C@H]3CC[C@@]21C (stereo not given in full)		30.9 µM (active)
O=C(Cl)c1cc(C(=O)Cl)cc(C(=O)Cl)c1		30.1 µM (active)
CCCCCCCCCCCCCCCC[N+](C)(C)CC		6.3 µM (active)
CN1C(=O)N(C)C(O)C1O (stereo not given)	inactive	
CCCCNc1ccc(NCCCC)c2c1C(=O)c1ccccc1C2=O	inactive	
C=C[Si](OC(C)=O)(OC(C)=O)OC(C)=O	inactive	
Nc1ccc(N)c(Cl)c1	inactive	
O=Nc1ccc(O)cc1	inactive	

SMILES	outcome	AC50
C=CCOc1c(Br)cc(Br)cc1Br		12.2 µM (active)
CCCCCCCCc1ccc(Nc2ccc(CCCCCCCC)cc2)cc1	inactive	
CCCCC/C=C\C/C=C\CCCCCCCC(=O)OC		28.7 µM (active)
C=CC=CC=CCCCCC	inactive	
CC(C)(c1cc(Br)c(OCCO)c(Br)c1)c1cc(Br)c(OCCO)c(Br)c1		16.2 µM (active)
O=C(c1ccc(O)cc1)c1ccc(O)cc1O	inactive	
CCCCC(CC)COCC1CO1 (stereo not given)	inactive	
O=c1c2ccccc2oc2ccccc12	inactive	
S=C(NC1CCCCC1)NC1CCCCC1	inactive	
CCOC(=O)c1ccccc1C(=C1C=C(Br)C(=O)C(Br)=C1)c1cc(Br)c(O)c(Br)c1		3.39 µM (active) and 3.47 µM (active)
CO[Si](OC)(OC)c1ccccc1	inactive	
CC(C)C(=O)C(C)C	inactive	
COc1ccc2nc(N)sc2c1	inactive	
c1ccc2c(c1)ccc1cc3c(ccc4ccccc43)cc12	inactive	
c1ccc2c(c1)ccc1ncccc12	inactive	
C/C=C\C/C=C/CCCCCCCCOC(C)=O		20 µM (active)
c1ccc(-c2ccccn2)nc1	inactive	
CCO[Si](CCCN=C=O)(OCC)OCC	inactive	
